Experiment in all cases: log2 ratio of Biotin-Ahx-Ub-VS probe labelling (fragment/DMSO); higher = less target engagement (more negative = stronger competition), active = hit call of the paper (q ≤ 0.05, log2 ratio ≤ -1)
Settings in all cases: compound concentration: 200 uM; treatment time: 3 h

One experiment deals with T1, OTUD6B (UniProt Q8N6M0).
T1 sequence (whole entry): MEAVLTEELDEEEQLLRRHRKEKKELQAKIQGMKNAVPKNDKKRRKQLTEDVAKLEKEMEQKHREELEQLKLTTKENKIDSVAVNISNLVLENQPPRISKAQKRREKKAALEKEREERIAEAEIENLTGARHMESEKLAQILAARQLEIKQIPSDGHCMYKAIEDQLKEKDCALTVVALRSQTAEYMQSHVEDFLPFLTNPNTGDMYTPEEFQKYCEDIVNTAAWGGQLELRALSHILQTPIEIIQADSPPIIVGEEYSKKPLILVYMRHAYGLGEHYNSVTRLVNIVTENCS
In outline: (§1)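 Using Biotin-Ahx-Ub-VS at 0.5 µM final for 1 h, DUBs were labelled in HEK293T lysate (495 µg per sample) that had first been treated in triplicate with fragment at 200 µM or vehicle for 3 h. NeutrAvidin enrichment, LysC and trypsin digestion and diaPASEF LC-MS/MS followed. Spectronaut label-free quantities were global-median-normalised. Values are average log2 fragment/vehicle ratios by unpaired t-test, using proteins with ≥2 unique peptides.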

The target in another experiment is T2, OTUD7B (UniProt Q6GQQ9).
T2 sequence (whole entry): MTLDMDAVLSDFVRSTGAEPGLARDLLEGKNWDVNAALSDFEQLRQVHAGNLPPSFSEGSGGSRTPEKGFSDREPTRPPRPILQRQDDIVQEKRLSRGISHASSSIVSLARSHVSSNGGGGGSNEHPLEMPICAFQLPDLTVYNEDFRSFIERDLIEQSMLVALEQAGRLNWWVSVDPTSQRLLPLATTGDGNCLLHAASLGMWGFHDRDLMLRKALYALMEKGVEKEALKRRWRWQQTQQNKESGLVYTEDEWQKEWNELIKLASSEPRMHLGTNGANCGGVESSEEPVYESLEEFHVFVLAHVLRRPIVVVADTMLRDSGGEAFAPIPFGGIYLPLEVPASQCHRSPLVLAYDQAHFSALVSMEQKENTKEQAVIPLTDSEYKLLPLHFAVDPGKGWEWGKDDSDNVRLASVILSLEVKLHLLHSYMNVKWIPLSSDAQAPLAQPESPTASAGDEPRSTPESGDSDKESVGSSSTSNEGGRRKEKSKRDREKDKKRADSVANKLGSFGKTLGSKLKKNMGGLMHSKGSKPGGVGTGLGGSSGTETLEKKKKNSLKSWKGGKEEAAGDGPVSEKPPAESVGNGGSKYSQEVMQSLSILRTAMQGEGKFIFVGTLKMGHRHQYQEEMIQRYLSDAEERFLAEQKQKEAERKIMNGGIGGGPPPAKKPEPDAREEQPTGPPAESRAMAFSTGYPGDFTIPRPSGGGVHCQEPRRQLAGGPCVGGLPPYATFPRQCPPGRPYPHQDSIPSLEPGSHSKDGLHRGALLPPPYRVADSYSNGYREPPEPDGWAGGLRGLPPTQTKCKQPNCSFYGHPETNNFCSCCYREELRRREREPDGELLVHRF
In outline: as §1

A further experiment deals with PRPF8 (UniProt Q6P2Q9). In outline:
as §1

The next experiment deals with T3, PSMD7 (UniProt P51665).
T3 sequence (whole entry): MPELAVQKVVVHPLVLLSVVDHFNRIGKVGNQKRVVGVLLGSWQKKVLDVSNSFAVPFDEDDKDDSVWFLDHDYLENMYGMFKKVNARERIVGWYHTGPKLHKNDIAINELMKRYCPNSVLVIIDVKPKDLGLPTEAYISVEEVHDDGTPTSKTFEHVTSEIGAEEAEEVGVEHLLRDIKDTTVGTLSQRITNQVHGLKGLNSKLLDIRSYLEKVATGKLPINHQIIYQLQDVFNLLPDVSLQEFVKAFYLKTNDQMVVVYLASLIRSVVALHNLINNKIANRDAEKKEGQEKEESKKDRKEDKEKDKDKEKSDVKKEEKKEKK
The method in brief:
as §1

Another experiment deals with UCHL1 (UniProt P09936). The method in brief:
as §1

In a further experiment the target is T4, UCHL3 (UniProt P15374).
T4 sequence (whole entry): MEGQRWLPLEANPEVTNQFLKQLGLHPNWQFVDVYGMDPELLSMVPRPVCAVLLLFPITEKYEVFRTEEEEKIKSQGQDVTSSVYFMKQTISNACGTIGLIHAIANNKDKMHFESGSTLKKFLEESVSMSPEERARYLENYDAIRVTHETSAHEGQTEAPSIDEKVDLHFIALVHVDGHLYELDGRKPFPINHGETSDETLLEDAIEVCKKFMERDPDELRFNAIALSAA
The method in brief: as §1

For the next experiment, the target named is T5, UCHL5 (UniProt Q9Y5K5).
T5 sequence (whole entry): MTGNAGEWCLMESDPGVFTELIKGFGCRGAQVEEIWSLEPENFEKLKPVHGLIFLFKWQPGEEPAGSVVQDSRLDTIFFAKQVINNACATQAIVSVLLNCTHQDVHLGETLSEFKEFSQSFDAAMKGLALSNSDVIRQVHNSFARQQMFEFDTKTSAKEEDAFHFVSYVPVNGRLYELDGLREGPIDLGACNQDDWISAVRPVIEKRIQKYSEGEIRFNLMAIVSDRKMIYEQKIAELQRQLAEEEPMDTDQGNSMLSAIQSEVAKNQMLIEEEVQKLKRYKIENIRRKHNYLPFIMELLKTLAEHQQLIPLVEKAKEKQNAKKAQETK
The method in brief: as §1

The target of a further experiment is USP10 (UniProt Q14694). In outline: as §1
In another experiment the target is T6, USP15 (UniProt Q9Y4E8).
T6 sequence (whole entry): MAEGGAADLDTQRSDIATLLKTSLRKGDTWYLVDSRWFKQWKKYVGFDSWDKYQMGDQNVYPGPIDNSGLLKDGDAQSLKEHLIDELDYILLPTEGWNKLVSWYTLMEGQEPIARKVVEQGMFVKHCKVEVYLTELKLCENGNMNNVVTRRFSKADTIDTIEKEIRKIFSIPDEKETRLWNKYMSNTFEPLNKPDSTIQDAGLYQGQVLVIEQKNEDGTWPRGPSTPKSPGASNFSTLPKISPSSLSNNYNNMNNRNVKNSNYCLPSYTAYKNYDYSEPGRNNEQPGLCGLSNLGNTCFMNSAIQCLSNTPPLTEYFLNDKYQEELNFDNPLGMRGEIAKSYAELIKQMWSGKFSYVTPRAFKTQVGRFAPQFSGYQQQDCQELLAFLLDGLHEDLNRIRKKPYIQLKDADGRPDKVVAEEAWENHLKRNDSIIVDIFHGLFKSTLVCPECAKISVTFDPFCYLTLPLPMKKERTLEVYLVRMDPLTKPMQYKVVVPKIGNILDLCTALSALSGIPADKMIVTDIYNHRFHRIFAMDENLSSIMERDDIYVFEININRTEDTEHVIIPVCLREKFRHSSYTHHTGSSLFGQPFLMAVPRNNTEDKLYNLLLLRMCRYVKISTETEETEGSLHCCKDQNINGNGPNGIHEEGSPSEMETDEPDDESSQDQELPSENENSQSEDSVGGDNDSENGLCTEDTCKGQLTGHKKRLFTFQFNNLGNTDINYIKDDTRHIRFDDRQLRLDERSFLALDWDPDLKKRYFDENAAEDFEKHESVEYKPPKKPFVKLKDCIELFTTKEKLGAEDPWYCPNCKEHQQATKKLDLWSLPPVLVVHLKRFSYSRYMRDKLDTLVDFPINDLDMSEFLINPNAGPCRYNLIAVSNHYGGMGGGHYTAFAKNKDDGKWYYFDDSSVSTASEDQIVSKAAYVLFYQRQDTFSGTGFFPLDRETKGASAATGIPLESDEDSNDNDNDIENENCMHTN
In outline:
as §1

A further experiment addresses USP16 (UniProt Q9Y5T5). In outline:
as §1

Unmarked numbers belong to inactive results.

Chain of UCHL1 (P09936 whole entry, looked up): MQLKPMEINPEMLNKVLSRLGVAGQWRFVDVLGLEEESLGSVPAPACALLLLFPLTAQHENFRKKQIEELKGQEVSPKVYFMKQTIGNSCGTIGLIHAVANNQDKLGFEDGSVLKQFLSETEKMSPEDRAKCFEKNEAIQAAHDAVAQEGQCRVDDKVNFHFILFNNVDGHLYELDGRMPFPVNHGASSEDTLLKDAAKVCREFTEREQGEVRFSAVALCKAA
Chain of USP10 (Q14694 whole entry): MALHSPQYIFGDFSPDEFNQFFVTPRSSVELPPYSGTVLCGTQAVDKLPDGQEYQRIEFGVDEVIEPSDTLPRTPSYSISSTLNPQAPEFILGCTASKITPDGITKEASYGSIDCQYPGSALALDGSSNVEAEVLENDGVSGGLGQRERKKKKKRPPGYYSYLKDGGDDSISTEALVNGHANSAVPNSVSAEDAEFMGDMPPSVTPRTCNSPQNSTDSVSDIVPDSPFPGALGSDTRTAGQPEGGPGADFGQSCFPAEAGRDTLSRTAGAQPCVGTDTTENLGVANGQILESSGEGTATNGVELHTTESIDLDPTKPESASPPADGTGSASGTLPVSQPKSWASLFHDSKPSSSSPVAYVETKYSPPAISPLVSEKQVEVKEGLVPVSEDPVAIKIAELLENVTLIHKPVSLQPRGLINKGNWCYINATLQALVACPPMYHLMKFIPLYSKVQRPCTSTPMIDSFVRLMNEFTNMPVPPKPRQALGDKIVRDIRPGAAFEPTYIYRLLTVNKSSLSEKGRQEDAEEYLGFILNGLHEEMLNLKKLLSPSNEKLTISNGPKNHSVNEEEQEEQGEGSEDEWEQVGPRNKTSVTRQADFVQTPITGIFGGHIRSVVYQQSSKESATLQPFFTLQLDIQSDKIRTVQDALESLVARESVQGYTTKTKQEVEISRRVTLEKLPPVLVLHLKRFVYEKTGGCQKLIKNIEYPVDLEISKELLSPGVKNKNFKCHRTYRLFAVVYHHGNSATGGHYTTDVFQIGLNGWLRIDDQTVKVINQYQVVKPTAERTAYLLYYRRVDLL
Chain of USP16 (Q9Y5T5 whole entry, looked up): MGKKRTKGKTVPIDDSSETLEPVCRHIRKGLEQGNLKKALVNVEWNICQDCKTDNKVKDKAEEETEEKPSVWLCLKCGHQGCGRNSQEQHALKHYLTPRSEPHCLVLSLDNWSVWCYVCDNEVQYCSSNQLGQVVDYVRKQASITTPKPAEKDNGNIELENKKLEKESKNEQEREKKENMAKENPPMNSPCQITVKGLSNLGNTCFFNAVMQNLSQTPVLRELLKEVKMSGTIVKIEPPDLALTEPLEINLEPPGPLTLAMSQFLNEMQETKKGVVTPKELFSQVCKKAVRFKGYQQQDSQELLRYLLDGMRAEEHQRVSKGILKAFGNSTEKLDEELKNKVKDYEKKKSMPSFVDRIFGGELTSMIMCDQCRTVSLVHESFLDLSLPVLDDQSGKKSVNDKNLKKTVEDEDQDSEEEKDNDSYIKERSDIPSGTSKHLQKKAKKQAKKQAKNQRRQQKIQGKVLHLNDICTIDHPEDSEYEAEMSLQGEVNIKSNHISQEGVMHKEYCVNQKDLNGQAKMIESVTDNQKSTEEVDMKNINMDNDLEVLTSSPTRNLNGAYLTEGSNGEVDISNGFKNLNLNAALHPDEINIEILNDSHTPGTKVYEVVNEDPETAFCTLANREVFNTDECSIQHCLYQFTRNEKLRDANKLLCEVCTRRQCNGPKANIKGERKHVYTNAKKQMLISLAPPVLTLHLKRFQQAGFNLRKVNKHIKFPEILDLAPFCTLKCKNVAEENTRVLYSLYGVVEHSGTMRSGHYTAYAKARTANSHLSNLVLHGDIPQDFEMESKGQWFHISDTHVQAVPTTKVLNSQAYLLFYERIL

For the compound `Cl.Cn1nc2c(c1CNC(=O)CCl)CCCC2`, the “log2 ratio of Biotin-Ahx-Ub-VS probe labelling” value with OTUD6B is -0.361; with OTUD7B it was -1.04 (active); with PRPF8, -0.184; with PSMD7, -0.299; with UCHL1, -1.7 (active); in the experiment with UCHL3 it was 0.314. Besides, the “log2 ratio of Biotin-Ahx-Ub-VS probe labelling” value was -0.368 in the experiment with UCHL5, -0.24 with USP10, -0.224 in the experiment with USP15 and -0.4 with USP16.
